HepG2 viability: HepG2 cytotoxicity, counter-screen for TGF-b inhibitors. Potency, µM (titrated, usually from 46.1 µM), most hits filed as cytotoxic. HepG2 CAGA-GFP viability, ATP luminescence, 18 h. 0.76% of 410,000 active
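CellTiter-Glo luminescence gave cytotoxicity after 18 hours at 37 degrees C. The cells were HepG2 CAGA-GFP in 1% FBS DMEM, stimulated with 500 pg/mL TGF-beta after compound addition. %Activity was normalised to no-cell wells (complete cell-killing) and DMSO (no toxicity), and curves were fitted and classified.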
ATXN2 expr inh: reduces ATXN2 reporter expression in HEK-293 cells; AID 1745845; 0.72% of 360,000 active; HEK-293 ATXN2-luciferase reporter, luminescence, 24 h; Potency, µM (doses to about 57 µM), most hits filed as inhibitors; further: nearly all actives have a fitted effect of over 55% in size
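qHTS (up to 57 uM final) was run with 24 h compound exposure of reporter cells at 37 °C. Each well was multiplexed: SteadyGlo luminescence measured ATXN2-luciferase expression after a fluorogenic Gly-Phe-AFC viability readout (25 uM final).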
TGFb inhibitor: blocks TGF-b signaling | Potency, µM (highest dose often 46.1 µM), most hits filed as inhibitors | AID 588855 | 1.2% of 410,000 active | HepG2 CAGA-GFP TGF-b/SMAD3 reporter, GFP fluorescence, 18 h; TGF-beta stimulated, 500 pg/mL final; further: nearly all actives have a fitted effect of over 65% in size
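GFP signal (ex488/em500-530) from TGF-beta-stimulated HEPG2 CAGA-GFP cells, 500 pg/mL final, 18 h at 37 degrees C in DMEM plus 1% FBS, normalized to unstimulated and DMSO-stimulated controls.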
GLP1R ag: activates the human GLP-1 receptor. Potency, µM (series often up to 45.6 µM), hits mostly activators. AID 624172. HEK293 GLP-1R CRE-luciferase, luminescence, 4-6 h; cells express a hypersensitive GLP-1R form. 0.007% of 380,000 active
Target sequence (P43220 whole entry, looked up): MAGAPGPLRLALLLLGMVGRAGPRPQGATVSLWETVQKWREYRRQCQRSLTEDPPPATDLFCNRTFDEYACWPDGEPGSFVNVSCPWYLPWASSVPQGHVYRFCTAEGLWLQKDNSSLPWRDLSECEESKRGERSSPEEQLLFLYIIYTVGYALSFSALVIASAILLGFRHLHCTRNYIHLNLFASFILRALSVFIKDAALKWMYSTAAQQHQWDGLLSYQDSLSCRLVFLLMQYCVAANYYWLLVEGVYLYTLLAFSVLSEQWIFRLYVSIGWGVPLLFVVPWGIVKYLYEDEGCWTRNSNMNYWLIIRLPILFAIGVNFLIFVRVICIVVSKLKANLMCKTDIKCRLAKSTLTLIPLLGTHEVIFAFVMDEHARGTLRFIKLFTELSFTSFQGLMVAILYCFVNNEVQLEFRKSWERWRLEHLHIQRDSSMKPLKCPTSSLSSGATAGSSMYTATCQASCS
S2 tox: reduces viability in counter-screen for ATXN expression inhibitors; S2 cells (HEK-293 line with an ATXN2-luciferase reporter) viability, CellTiter-Fluor protease fluorescence, 24 h; 0.49% of 400,000 active; Potency, µM (series often up to 56.7 µM), actives largely listed as cytotoxic; further: nearly all actives have a fitted effect of over 40% in size
GLP-1R inv ag: inverse agonists of human GLP-1 receptor. P43220. HEK293 GLP-1R CRE-luciferase, luminescence, 24 h; GLP-1R form is constitutively active. Potency, µM (titrated, usually from 38.3 µM), actives largely listed as inhibitors. 1.6% of 410,000 active. AID 624417; further: nearly all actives have a fitted effect of over 55% in size
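qHTS in 1536-well format: reporter HEK293 cells expressing constitutive GLP-1R activity in DMEM + 10% Nu serum, 24 hr with compounds at 37 deg C, luminescence read after 12 min with detection reagent.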
A number is an active result; 0 = inactive; ? = inconclusive; - = no result shown; [ ] = dose if it differs, or a comment. In the library only some 3.7% were active in any assay of this set; here they are far more common. The call rests on the fitted dose curve; in most records, active means well fitted curve in the direction sought with a large enough effect; inconclusive means small, poorly fitted or top-dose-only effect, or another doubt; inactive means no such curve, though single readings can be large; an effect the other way counts as inactive or inconclusive.

SMILES	HepG2 viability	ATXN2 expr inh	TGFb inhibitor	GLP1R ag	S2 tox	GLP-1R inv ag
c1ccc(CO/N=C(\c2ccc(C3CC3)nc2)C2CC2)cc1	0	0	0	0	0	7.9µM
Cc1ccc(S(=O)(=O)NCCc2sc3nc(-c4ccccc4)nn3c2C)cc1C	0	-	?	-	-	?
CN(C)CCCN(C(=O)c1cc(-c2cccs2)nc2ccccc12)c1nc2c(F)cccc2s1	0	0	?	0	0	?
CCC12CN3CC(CC)(CN(C1)C3c1cc(Br)ccc1OC)C2=O (stereo not drawn)	0	0	0	-	0	0
O=C(NCc1ccccc1)C(CCc1ccccc1)n1c(=O)c(-c2cc3ccccc3[nH]2)nc2ccccc21 (stereo not drawn)	-	-	-	-	-	5.6µM
COc1ccc(-c2nnc(C3CCN(S(=O)(=O)c4ccc(C)c(C)c4)CC3)o2)cc1	0	0	0	-	0	0
COc1cccc(CC2(CO)CCCN(Cc3[nH]c4ccc(C)cc4c3C)C2)c1 (stereo not drawn)	0	25µM	?	0	?	?
CN1CCN(S(=O)(=O)c2ccc(NC(=O)Cc3cccs3)cc2)CC1	0	0	0	0	0	0
COc1ccccc1Nc1nn2c(=O)c3ccc(C(=O)NCc4ccc(F)cc4)cc3nc2s1	4µM	?	3.2µM	0	?	?
CN(Cc1ccccc1)C(=O)c1ccc(Nc2nc(C(N)Cc3ccc(C(F)(F)F)cc3)cs2)nc1 (stereo not drawn)	10µM	?	?	0	32µM	?
O=C(O)c1cccc(NCc2cccnc2)c1	0	0	0	0	0	0
Cc1ccc(N2C(=O)N(CC(=O)Nc3c(C)cc(C)cc3Cl)C(=O)C2C)cc1 (stereo not drawn)	0	0	0	0	0	10µM
COc1ccccc1C1CN(Cc2cccnc2)Cc2ccccc2O1 (stereo not drawn)	-	-	-	-	0	-
Cc1nc(NCc2ccc3nsnc3c2)sc1-c1ccn(C)n1	-	-	-	-	0	-
CN(C)S(=O)(=O)Oc1ccsc1C(=O)Nc1cccc(Cl)c1	0	?	0	0	0	0
CCCCNC(=O)C1=C(N)C(C(=O)Nc2ccc(C)c(S(=O)(=O)N3CCCCC3)c2)SC1=Nc1ccc(C)cc1C (stereo not drawn)	0	0	0	0	0	13µM
COc1cc(CNCCc2ccccc2)ccc1OCC(N)=O	0	0	0	0	0	0
Cc1[nH]c2c(F)cccc2c1CC(=O)NCCN1Cc2ccccc2OC(C)C1 (stereo not drawn)	-	-	-	-	0	-
O=C(COC(=O)c1cc([N+](=O)[O-])ccc1N1CCOCC1)Nc1ccc(Cl)cn1	0	7.1µM	?	0	?	0
COC(=O)CN1C(=O)CSc2ccc(S(=O)(=O)Nc3c(C)cc(C)cc3C)cc21	0	-	0	-	-	0
Cc1ccc(C(=O)Nc2ccc(Br)cc2)cc1S(=O)(=O)NCc1ccccc1	0	?	15.8µM	-	?	?
O=C(Nc1ccc(F)cc1F)NC1CCN(Cc2c(F)cccc2Cl)CC1	0	0	0	0	0	8.9µM
CC(=O)NC(c1ccccc1)c1cc([N+](=O)[O-])c2cccnc2c1O (stereo not drawn)	0	?	?	0	?	?
CC(=O)Nc1ccc(NC(=O)CCc2nc3ccccc3c(=O)[nH]2)cc1	0	0	0	0	0	0
S=C(Nc1ccc(Nc2ccccc2)cc1)NC1CCCCCC1	0	?	?	0	?	5.01µM
SMILES	HepG2 viability	ATXN2 expr inh	TGFb inhibitor	GLP1R ag	S2 tox	GLP-1R inv ag
c1ccc(Nc2nc(N3CCCC3)nc(N3CCCC3)n2)cc1	0	0	0	0	0	?
CC(=O)c1cccc(NC(=O)C(CC(C)C)NS(=O)(=O)c2ccc3c(c2)CCN3C(C)=O)c1 (stereo not drawn)	0	0	0	-	0	0
Cc1cc(C)c(Cn2cnc(-c3ccc([N+](=O)[O-])cc3)c2)c(C)c1	0	0	?	0	0	0
O=c1[nH]c2ccccc2n1CCCN1CCCCC1	0	0[11.3 µM]	0	0	0	0
Cc1sc(N)nc1-c1cccc([N+](=O)[O-])c1	0	-	0	-	-	-
COc1cc2c(cc1OC)C(c1oc(-c3ccc(-c4cc(Cl)ccc4Cl)o3)cc1C)=NCC2	0	-	0	-	-	-
Cc1cccc(NC(=S)NCCSc2ccc(Cl)cc2)c1	2.5µM	0	?	0	0	?
CCN(CC)CCNC(=O)c1ccc(NC(=O)Nc2cccc3ccccc23)cc1	0	0	?	0	0	10µM
COc1ccccc1N(C)S(=O)(=O)c1ccc(Cl)c(C(=O)NNC(=O)c2ccccc2O)c1	0	0	0	0	0	11µM
Nc1ccc(-c2cc3ccccc3oc2=O)cc1	0	0.28µM	0	0	-	?
COc1ccc(N2C(=O)C(CC(=O)Nc3ccc(F)cc3)N(CCC3=CCCCC3)C2=O)cc1 (stereo not drawn)	0	0	0	-	0	0
O=C(CCc1ccccc1)NNC(=O)c1cc(Cl)ccc1O	0	?	0	0	0	0
O=C1c2ccsc2SCCN1Cc1cccc(Cl)c1	0	0	?	0	0	13µM
O=C(COC(=O)/C(=C/c1cccs1)c1cccs1)NC(c1ccccc1)c1ccccc1	0	0	13µM	0	0	?
CSc1ccc(CN(C)C(=O)C(c2ccccc2)c2ccccc2)cc1	0	0	?	0	0	10µM
CCOc1cc(/C=C2\CN(C)C/C(=C\c3ccc(O)c(OCC)c3)C2=O)ccc1O	0	3.16µM	?	0	-	?
CN(Cc1ccc(Cl)cc1)C(=O)CNC(=O)C12CC3CC(CC(C3)C1)C2	0	0	0	0	0	8.9µM
O=S(=O)(Nc1cccc2cccnc12)c1ccccc1Br	0	-	6.3µM	-	-	-
CC(=O)c1cccc(NC(=O)C(C)OC(=O)c2ccc(S(C)(=O)=O)c([N+](=O)[O-])c2)c1 (stereo not drawn)	14µM	-	11µM	-	-	-
O=S(=O)(Nc1cccnc1)c1cccc2ccccc12	0	-	0	-	-	-
COc1cc(/C=C/CN2CCC(C(=O)NC(c3ccc(F)cc3)c3ccc4ccccc4n3)CC2)ccc1OC(C)=O (stereo not drawn)	0	?	?	0	?	10µM
N#Cc1ccc(CSc2nnc(-c3c[nH]c4ccccc34)n2-c2ccccc2)cc1	0	?	0	0	?	6.3µM
COc1ccc(N(C(=O)c2cnccn2)C(C(=O)NC2CCCCC2)c2ccc(Cl)cc2)cc1 (stereo not drawn)	0	0	0	0	0	0
Cc1nc(NCc2cnn(C)c2C)sc1-c1ccn(CC2COc3ccccc3O2)n1 (stereo not drawn)	-	-	-	-	0	-
Cc1ccc(CSCCNC(=O)C2CCN(S(=O)(=O)Cc3ccccc3)CC2)cc1	0	0	0	-	0	0
COc1cccc(CC2(CO)CCCN(Cc3ccc(C)s3)C2)c1 (stereo not drawn)	0	0	0	0	0	?
CCN1C(C(=O)c2ccccc2)=C(OC(=O)c2ccccc2OC)c2ccccc2S1(=O)=O	4.5µM	?	10µM	-	?	10µM
